The values below come from PMC9838217, “Structure of SALL4 zinc finger domain reveals link between AT-rich DNA binding and Okihiro syndrome”.

What all share (test): HT-SELEX; high values mean tight binding
Holding throughout (conditions): protein: recombinant; vector His6-GST; dsDNA, one strand shown

For one experiment, the target named is T1, SALL4 ZFC4 WT (HT-SELEX) (Mus musculus, UniProt Q8BX22 870-940).
T1 sequence: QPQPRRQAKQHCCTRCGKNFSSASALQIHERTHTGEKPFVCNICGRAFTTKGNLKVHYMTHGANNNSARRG
An outline of the steps:
(§1)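 Residues 870–940 of mouse SALL4, forming zinc finger cluster 4, were expressed recombinantly, purified, and 1 µg was incubated with library DNA (1.5 µg first cycle, 200 ng later) in 100 µl of 10 mM Tris–HCl pH 7.5, 50 mM NaCl, poly(dI-dC) and DTT for 10 min at room temperature. Washed Ni2+ bead-captured complexes were PCR-amplified and reselected for up to 6 cycles in triplicate, and the products were sequenced on MiSeq and scanned for 6-mers. Binding signal is the fold change in each canonical k-mer's read fraction compared with the initial random library.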

The target of experiment [1] is T2, SALL4 ZFC4 R900W (HT-SELEX) (Mus musculus, UniProt Q8BX22 870-940, R900W).
T2 sequence: T1 sequence with R31W
An outline of the steps:
as §1

Experiment [2] deals with T3, SALL4 ZFC4 G921D (HT-SELEX) (Mus musculus, UniProt Q8BX22 870-940, G921D).
T3 sequence: T1 sequence with G52D
An outline of the steps:
as §1

Residue numbers refer to the chain shown, from its start.

With GAACCA, the binding signal amounted to 0.766 ± 0.0201 fold-change vs cycle 0 with SALL4 ZFC4 WT (HT-SELEX), 0.871 ± 0.0494 fold-change vs cycle 0 in experiment [1] and 0.937 ± 0.0521 fold-change vs cycle 0 in experiment [2].

For AGTCGA, the figures for the binding signal (with SALL4 ZFC4 WT (HT-SELEX); in experiment [1]; in experiment [2]) were 0.617 ± 0.0356 fold-change vs cycle 0, 0.697 ± 0.0314 fold-change vs cycle 0 and 0.807 ± 0.0559 fold-change vs cycle 0, respectively.

As for CCGATA, the binding signal with SALL4 ZFC4 WT (HT-SELEX) was 0.671 ± 0.053 fold-change vs cycle 0; in experiment [1] it was 0.717 ± 0.0449 fold-change vs cycle 0; in experiment [2], 0.816 ± 0.0546 fold-change vs cycle 0.

Take ACAAAA: the values for the binding signal (in the experiment with SALL4 ZFC4 WT (HT-SELEX); in experiment [1]; in experiment [2]) were 1.6 ± 0.0623 fold-change vs cycle 0, 1.61 ± 0.0945 fold-change vs cycle 0 and 1.5 ± 0.125 fold-change vs cycle 0, respectively.

GCACTA: the binding signal with SALL4 ZFC4 WT (HT-SELEX) came to 0.57 ± 0.0256 fold-change vs cycle 0; in experiment [1] it was 0.649 ± 0.0265 fold-change vs cycle 0; in experiment [2], 0.725 ± 0.019 fold-change vs cycle 0.

With GTTACA, the binding signal came out at 1.35 ± 0.0329 fold-change vs cycle 0 with SALL4 ZFC4 WT (HT-SELEX), 1.46 ± 0.0565 fold-change vs cycle 0 in experiment [1] and 1.37 ± 0.0864 fold-change vs cycle 0 in experiment [2].
